Several values for one entry are separate records, joined by “and”; a condition that tells them apart may be missing. Identical values can stand only once. Out of some 5,500 compounds screened, about 2,000 (36%) were called active. About 18% were inconclusive and are not listed. Cut-off read from the data, not from the text of the source: active = normalized growth mostly below about 0.91 (no sharp cut-off); inconclusive = no clear call, values can overlap the other calls; inactive = mostly above about 0.92. The list shows a part of the results.
Assay: chemical genetic growth profiling, strain panel (AID 1159580);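 note: tested at 20 µM; growth read once vehicle control cultures reached saturation at 30 °C; 1 = growth at the plate median or of vehicle wells; lower values mean less growth of the strain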
Settings: S. cerevisiae deletion strains, growth OD

Measured: normalized growth

CCN(CC)CCNC(=O)c1cc(Br)c(N)cc1OC
inactive: locus YAL021C, strain ccr4, active compounds read low 0.984 | locus YAL026C, strain drs2, active compounds read low 0.997 | locus YAL030W, strain snc1, active compounds read low 0.997 | locus YBL061C, strain skt5, active compounds read low 0.992 | locus YBR009C, strain hhf1, active compounds read low 1.02 | locus YBR021W, strain FUR4, active compounds read low 1.03 | locus YBR023C, strain chs3, active compounds read low 0.992 | locus YBR171W, strain sec66, active compounds read low 0.983 | locus YBR229C, strain ROT2, active compounds read low 0.957 | locus YBR231C, strain swc5, active compounds read low 0.981 | locus YBR279W, strain paf1, active compounds read low 0.991 | locus YCL011C, strain gbp2, active compounds read low 0.978 | locus YCL016C, strain dcc1, active compounds read low 0.992 | locus YCL029C, strain bik1, active compounds read low 0.989 | locus YCL061C, strain MRC1, active compounds read low 0.984 | locus YCL069W, strain vba3, active compounds read low 0.987 | locus YCR088W, strain abp1, active compounds read low 0.981 | locus YDL005C, strain med2, active compounds read low 0.989 | locus YDL035C, strain GPR1, active compounds read low 0.986 | locus YDL040C, strain nat1, active compounds read low 1 | locus YDL074C, strain BRE1, active compounds read low 0.947 | locus YDL101C, strain DUN1, active compounds read low 0.976 | locus YDL134C, strain PPH21, active compounds read low 1.01 | locus YDL185W, strain tfp1, active compounds read low 0.983 | locus YDL192W, strain arf1, active compounds read low 0.983 | locus YDR001C, strain nth1, active compounds read low 0.979 | locus YDR069C, strain doa4, active compounds read low 1.01 | locus YDR101C, strain arx1, active compounds read low 0.979 | locus YDR137W, strain rgp1, active compounds read low 1.04 | locus YDR159W, strain sac3, active compounds read low 1 | locus YDR162C, strain NBP2, active compounds read low 1 | locus YDR195W, strain ref2 0.967 | locus YDR297W, strain sur2, active compounds read low 0.976 | locus YDR318W, strain mcm21, active compounds read low 1 | locus YDR334W, strain swr1, active compounds read low 0.954 | locus YDR335W, strain msn5, active compounds read low 0.987 | locus YDR388W, active compounds read low 0.989 | locus YDR392W, strain spt3, active compounds read low 0.932 | locus YDR502C, strain sam2, active compounds read low 0.983 | locus YEL003W, strain gim4, active compounds read low 0.979 | locus YEL037C, strain rad23, active compounds read low 0.985 | locus YEL061C, strain CIN8 (second series), active compounds read low 0.982 | locus YEL061C, strain CIN8, active compounds read low 0.978 | locus YER015W, strain faa2, active compounds read low 0.986 | locus YER016W, strain bim1, active compounds read low 0.997 | locus YER110C, active compounds read low 0.978 | locus YER111C, strain swi4, active compounds read low 1.01 | locus YER155C, strain BEM2 (second series), active compounds read low 1 | locus YER155C, strain BEM2, active compounds read low 1 | locus YER167W, strain BCK2, active compounds read low 1.01 | locus YFR010W, strain ubp6, active compounds read low 0.984 | locus YGL078C, strain dbp3, active compounds read low 0.974 | locus YGL086W, strain mad1, active compounds read low 0.98 | locus YGL167C, strain pmr1, active compounds read low 0.98 | locus YGL173C, strain kem1, active compounds read low 0.991 | locus YGL227W, strain vid30, active compounds read low 0.995 | locus YGL240W, strain doc1, active compounds read low 0.993 | locus YGL248W, strain PDE1, active compounds read low 0.971 | locus YGL253W, strain hxk2, active compounds read low 0.982 | locus YGR078C, strain PAC10, active compounds read low 0.975 | locus YGR135W, strain pre9, active compounds read low 1.04 | locus YGR252W, strain gcn5, active compounds read low 1.02 | locus YHR013C, strain ard1, active compounds read low 0.972 | locus YHR027C, strain rpn1, active compounds read low 0.976 | locus YHR030C, strain SLT2, active compounds read low 0.997 and 0.978 | locus YHR079C, strain IRE1 (second series), active compounds read low 0.989 | locus YHR079C, strain IRE1, active compounds read low 1 | locus YHR094C, strain hxt1, active compounds read low 0.985 | locus YHR129C, strain ARP1, active compounds read low 1 | locus YHR142W, strain chs7, active compounds read low 0.97 | locus YHR200W, strain rpn10, active compounds read low 0.994 | locus YIL066C, strain RNR3, active compounds read low 0.965 | locus YIL073C, strain SPO22, active compounds read low 1.04 | locus YIL125W, strain kgd1, active compounds read low 0.985 | locus YIR030C, strain dcg1, active compounds read low 0.986 | locus YJL092W, strain hpr5, active compounds read low 0.973 | locus YJL095W, strain BCK1 (second series), active compounds read low 0.99 | locus YJL095W, strain BCK1, active compounds read low 0.962 and 0.993 | locus YJL115W, strain asf1, active compounds read low 0.966 | locus YJL129C, strain trk1, active compounds read low 0.99 | locus YJL134W, strain LCB3, active compounds read low 0.994 | locus YJL154C, strain vps35, active compounds read low 0.986 | locus YJL164C, strain tpk1, active compounds read low 1.01 | locus YJL166W, strain qcr8, active compounds read low 0.998 | locus YJL168C, strain set2, active compounds read low 0.987 | locus YJL187C, strain SWE1 (second series), active compounds read low 0.944 | locus YJL187C, strain SWE1, active compounds read low 0.993

From PubChem BioAssay AID1159580 (chemical genetic matrix, 2015)
